Potency, outcome and max activation data for 7 compounds are collected here from PubChem BioAssay (Tox21).

Structures are written as SMILES. Unmarked numbers belong to inactive results. Inconclusive results are not listed. Calls of active or inactive are those of the source. Unless noted, calls follow the shape of the dose curve; as a rule, active = well fitted curve in the direction sought with a large enough effect in the repeat runs; inconclusive = weak or mixed curves; inactive = no such curve, though single readings can be large; an effect the other way counts as inactive or inconclusive.

Assay [1] has as its target Thyrotropin receptor (Homo sapiens) (UniProt P16473). The assay is described as follows: qHTS assay to identify small molecule antagonists of the thyroid stimulating hormone receptor (TSHR) signaling pathway (AID 1259385; calls by dose curve; also: % is scaled to controls: 0 for no effect and ±100 for the full control effect; nearly all actives have a fitted effect of over 20% in size). The gist of the method: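 TSHR-HEK293 cells (800/well) plated 18 h, then compounds with Ro20-1724 and TSH at 1.5 ng/mL final, 30 min at room temperature. cAMP quantified by HTRF (cAMP-d2/anti-cAMP-cryptate, 1 h); 15 concentrations in triplicate.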
On the technique in general: Quantitative high-throughput screening tests each substance at several concentrations.

Assay [2] in a line: qHTS assay to identify small molecule agonists of the estrogen receptor alpha (ER-alpha) signaling pathway in the presence of an antagonist - cell viability counter screen (AID 1259386).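 Also: cells exposed to compounds for 22 h at 37 °C before the viability read; nearly all actives have a fitted effect of over 30% in size.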 Also: potency is read from the fitted curve at half-maximal effect. The gist of the method:
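Cytotoxicity was measured in parallel with the ERE-luciferase agonist screen, in the same wells. The cells were VM7Luc4E2, which endogenously express ER-alpha, and treatment was with compounds plus 10.0nM ICI-182,780 for 22hr.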

Assay [3] deals with Progesterone receptor (Homo sapiens) (UniProt P06401). The assay is described as follows: qHTS assay to identify small molecule agonists of the progesterone receptor (PR) signaling pathway (AID 1346784; calls by dose curve; also: % is scaled to controls: 0 for no effect and ±100 for the full control effect; nearly all actives have a fitted effect of over 30% in size). In a few lines: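 PR-UAS-bla HEK 293T cells carrying a UAS-driven beta-lactamase reporter were seeded in medium with 2% charcoal-stripped FBS, preincubated 6 hr at 37C, then exposed to compounds in DMSO for 16 hr; agonism was read by LiveBLAzer B/G FRET fluorescence.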
Chain of Progesterone receptor (Homo sapiens) (P06401 whole entry, looked up): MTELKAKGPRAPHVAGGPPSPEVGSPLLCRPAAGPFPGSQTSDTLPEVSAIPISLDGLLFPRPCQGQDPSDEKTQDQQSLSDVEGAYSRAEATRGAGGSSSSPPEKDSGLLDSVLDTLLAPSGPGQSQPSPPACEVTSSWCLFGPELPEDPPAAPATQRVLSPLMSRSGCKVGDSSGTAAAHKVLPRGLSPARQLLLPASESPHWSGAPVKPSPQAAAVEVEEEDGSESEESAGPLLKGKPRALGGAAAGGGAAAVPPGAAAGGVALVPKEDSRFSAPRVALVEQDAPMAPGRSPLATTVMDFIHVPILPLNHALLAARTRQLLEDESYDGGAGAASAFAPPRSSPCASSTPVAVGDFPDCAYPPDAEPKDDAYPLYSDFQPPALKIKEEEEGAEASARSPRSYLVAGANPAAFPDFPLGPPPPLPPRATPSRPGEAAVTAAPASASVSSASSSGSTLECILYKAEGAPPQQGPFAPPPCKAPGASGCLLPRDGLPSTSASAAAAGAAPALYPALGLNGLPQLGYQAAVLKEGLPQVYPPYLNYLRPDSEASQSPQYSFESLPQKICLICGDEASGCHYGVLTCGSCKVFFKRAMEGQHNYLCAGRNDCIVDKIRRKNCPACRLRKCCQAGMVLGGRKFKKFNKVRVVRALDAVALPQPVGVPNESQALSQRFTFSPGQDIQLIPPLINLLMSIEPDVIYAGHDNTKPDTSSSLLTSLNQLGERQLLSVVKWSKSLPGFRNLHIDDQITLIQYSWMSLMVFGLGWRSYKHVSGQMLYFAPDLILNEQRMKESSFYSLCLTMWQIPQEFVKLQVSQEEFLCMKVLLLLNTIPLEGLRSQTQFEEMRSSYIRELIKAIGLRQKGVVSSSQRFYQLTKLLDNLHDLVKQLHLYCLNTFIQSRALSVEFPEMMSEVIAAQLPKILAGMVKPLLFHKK

Assay [4] in a line: qHTS assay to identify small molecule antagonists of the progesterone receptor (PR) signaling pathway - cell viability counter screen (AID 1346798). Also: nearly all actives have a fitted effect of over 50% in size. Also: potency is read from the fitted curve at half-maximal effect. The gist of the method: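 PR-UAS-bla HEK293T cells in medium with 2% charcoal-stripped FBS were treated with compounds plus R5020 for 16 hr at 37C. Cell viability was then read by CellTiter-Glo luminescence after 30 min at room temperature in the same wells.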

Assay [5] can be described thus: qHTS assay to identify small molecule antagonists of the TGF-beta/Smad signaling pathway - cell viability counter screen (AID 1346824). Also: % is scaled to controls: 0 for no effect and ±100 for the full control effect; nearly all actives have a fitted effect of over 50% in size. The gist of the method: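 SBE-bla HEK 293T cells, incubated overnight, then compound plus 0.25 ng/mL TGF-beta1 (stock added) for 5 hr at 37 C. Viability was read in the same wells by CellTiter-Glo luminescence after 30 min at room temperature.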

A short description of assay [6]: qHTS assay to identify small molecule agonists of the TGF-beta/Smad signaling pathway - cell viability counter screen (AID 1346829). Also: top concentration of the series differs between compounds; % is scaled to controls: 0 for no effect and ±100 for the full control effect; nearly all actives have a fitted effect of over 45% in size. In a few lines: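 Tox21 qHTS format: SBE-bla HEK 293T cells treated with DMSO-dissolved compounds for 5 hr; CellTiter-Glo luminescence after 30 min at room temperature.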
Assay [7] is described as follows: qHTS assay to identify small molecule agonists of the TGF-beta/Smad signaling pathway (AID 1346859; active = well fitted activation curve with a large enough effect in the signal ratio in the repeat runs, not every such curve was filed as active; the % refers to the signal ratio; also: series mostly up to about 77 µM; % is scaled to controls: 0 for no effect and ±100 for the full control effect). In a few lines:
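HEK 293T cells stably carrying a beta-lactamase reporter driven by the Smad binding element were seeded overnight, exposed to DMSO-dissolved compounds for 5 hr at 37 C, 5% CO2, then loaded with FRET substrate for 2 hr at room temperature.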

Assay [8] has as its target Thyrotropin-releasing hormone receptor (Homo sapiens) (UniProt P34981). The assay is described as follows: qHTS assay to identify small molecule antagonists of the thyrotropin-releasing hormone receptor (TRHR) signaling pathway (AID 1346877; active = well fitted inhibition curve with a large enough effect in the repeat runs, not every such curve was filed as active; also: series mostly up to about 51 µM; % is scaled to controls: 0 for no effect and ±100 for the full control effect). The gist of the method:
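Antagonism is measured as suppression of the calcium response to 1 nM TRH in TRHR-HEK293 cells that have been dye-loaded for 2 h at 37 °C after overnight plating. Each compound is tested at 15 concentrations in triplicate.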

The target is the same in assay [9]. The assay is described as follows: qHTS assay to identify small molecule agonists of the thyrotropin-releasing hormone receptor (TRHR) signaling pathway (AID 1346891; calls by dose curve; also: series mostly up to about 58 µM; % is scaled to controls: 0 for no effect and ±100 for the full control effect). The gist of the method:
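TRHR-expressing HEK293 cells were plated 18 h at 37 °C/5% CO2, loaded with calcium dye 2 h at 37 °C, then given compound in DMSO; fluorescence was read kinetically for 3 min at 1 s intervals.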

Assay [10] is described as follows: Human pregnane X receptor (PXR) small molecule agonists, qHTS cell viability counter screen (AID 1346977). Also: nearly all actives have a fitted effect of over 50% in size. Also: potency is read from the fitted curve at half-maximal effect. The gist of the method:
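PXR-Luc HepG2 cells in medium with 5% charcoal-stripped FBS were pre-incubated 5hr, then exposed to compounds for 24hr at 37C. Viability was read in the same wells by CellTiter-Fluor fluorescence, reagent added after 23hr with a 1hr incubation.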

Assay [11] in a line: Caspase-3/7 induction in HepG2 cells by small molecules, qHTS assay (AID 1346978). Also: % is scaled to controls: 0 for no effect and ±100 for the full control effect; nearly all actives have a fitted effect of over 15% in size. In a few lines:
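Wild-type HepG2 cells, 2,000/well, settled 5 hr at 37 C and 5% CO2, then compound-treated for 17 hr; caspase-3/7 activity read by luminescent Caspase-Glo 3/7 after 30 min at room temperature.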

Assay [12] in a line: Caspase-3/7 induction in CHO-K1 cells by small molecules, qHTS cell viability counter screen (AID 1346979). Also: nearly all actives have a fitted effect of over 35% in size. Also: potency is read from the fitted curve at half-maximal effect. The gist of the method:
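Wild-type CHO-K1 cells were seeded at 1,500 per well, rested 5hr at 37 C, then exposed to compounds in DMSO. After 16hr, CellTiter-Fluor reagent was added and fluorescence read 1hr later as the viability measure.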

Assay [13] can be described thus: Caspase-3/7 induction in HepG2 cells by small molecules, qHTS cell viability counter screen (AID 1346981). Also: nearly all actives have a fitted effect of over 30% in size. Also: potency is read from the fitted curve at half-maximal effect. In a few lines:
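Cell viability is measured as a cytotoxicity counter screen alongside the Caspase-Glo 3/7 readout in identical wells. Wild-type HepG2 cells are treated with test compounds for 16 hr at 37 C before CellTiter-Fluor addition and a 1-hr incubation.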

The target in assay [14] is Nuclear receptor subfamily 1 group I member 2 (Homo sapiens) (UniProt O75469). Description: Human pregnane X receptor (PXR) small molecule agonists, qHTS assay (AID 1346982). Also: nearly all actives have a fitted effect of over 35% in size. Also: potency is read from the fitted curve at half-maximal effect. As to activation: % is scaled to controls: 0 for no effect and ±100 for the full control effect. The gist of the method:
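Cells: HepG2 stably carrying PXR-Luc. Medium held 5% charcoal-stripped FBS. Compounds in DMSO added after 5 hr plating, incubated 24 hr, then luminescence quantified with ONE-Glo.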

Assay [15] is described as follows: qHTS assay to identify small molecule agonists of the progesterone receptor (PR) signaling pathway - cell viability counter screen (AID 1346799; calls by dose curve; also: nearly all actives have a fitted effect of over 45% in size; also: potency is read from the fitted curve at half-maximal effect). In a few lines:
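PR-UAS-bla HEK293T cells, 3,000 per well in medium with 2% charcoal-stripped FBS, were preincubated 6 hr at 37C, then exposed to compounds for 16 hr; viability was read as CellTiter-Glo luminescence after 30 min at room temperature.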

The nature of assay [16]: Caspase-3/7 induction in CHO-K1 cells by small molecules, qHTS assay (AID 1346980). Also: % is scaled to controls: 0 for no effect and ±100 for the full control effect; nearly all actives have a fitted effect of over 15% in size. In a few lines: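 Wild-type CHO-K1 cells exposed to compounds for 17hr at 37 C, 5% CO2. Caspase-3/7 activity then measured by Caspase-Glo 3/7 luminescence after 30min at room temperature.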
Assay [17] deals with Nuclear receptor subfamily 1 group I member 2 (Rattus norvegicus) (UniProt Q9R1A7). The assay is described as follows: Rat pregnane X receptor (rPXR) activation by small molecules, qHTS assay (AID 1346983). Also: % is scaled to controls: 0 for no effect and ±100 for the full control effect; nearly all actives have a fitted effect of over 20% in size. The note with it: rPXR luciferase reporter cells, One-Glo luminescence, 24 h; max activation: hits give high values. The gist of the method:
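Cell-based rPXR activation assay: rPXR cells, 2,000 per well, rested 5hr at 37 C, then exposed to compounds in DMSO for 24 hr at 37 C. Luciferase activity read by One-Glo luminescence after 30 min at room temperature.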

Assay [18] deals with Nuclear receptor subfamily 1 group I member 2 (Homo sapiens) (UniProt O75469). Description: CYP3A4 induction through human pregnane X receptor (PXR) by small molecules, qHTS assay (AID 1346984). Also: potency is read from the fitted curve at half-maximal effect; nearly all actives have a fitted effect of over 40% in size. In a few lines:
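Quantitative HTS in DPX-2 cells, i.e. HepG2 transfected with PXR response element and CYP3A4-promoter luciferase. Compounds in DMSO incubated 24hr at 37C; then P450-Glo CYP3A4 substrate, 3uM final, 3hr; One-Glo luminescence.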

In assay [19] the target is Progesterone receptor (Homo sapiens) (UniProt P06401). Description: qHTS assay to identify small molecule antagonists of the progesterone receptor (PR) signaling pathway (AID 1346795; active = well fitted inhibition curve with a large enough effect in the signal ratio in the repeat runs, not every such curve was filed as active; the % refers to the signal ratio; also: potency is read from the fitted curve at half-maximal effect). The gist of the method:
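PR-UAS-bla HEK293T cells carrying a UAS-driven beta-lactamase reporter were plated in medium with 2% charcoal-stripped FBS and rested 6 hr at 37C. Compounds were added with 1 nM R5020 (final) for 16 hr, then FRET substrate loaded 2 hr at room temperature.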

Chain of Nuclear receptor subfamily 1 group I member 2 (Homo sapiens) (O75469 whole entry, looked up): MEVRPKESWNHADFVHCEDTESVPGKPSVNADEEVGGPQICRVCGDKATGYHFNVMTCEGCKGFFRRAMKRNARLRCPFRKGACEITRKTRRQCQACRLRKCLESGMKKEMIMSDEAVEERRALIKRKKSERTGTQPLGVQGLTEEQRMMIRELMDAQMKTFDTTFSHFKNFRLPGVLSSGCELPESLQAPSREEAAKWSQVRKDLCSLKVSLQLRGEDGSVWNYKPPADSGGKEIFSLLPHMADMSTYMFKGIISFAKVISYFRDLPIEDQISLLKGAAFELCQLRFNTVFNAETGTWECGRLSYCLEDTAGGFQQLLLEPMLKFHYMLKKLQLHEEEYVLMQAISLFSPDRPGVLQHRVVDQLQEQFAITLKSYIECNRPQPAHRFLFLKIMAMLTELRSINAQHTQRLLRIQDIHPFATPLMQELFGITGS
Chain of Thyrotropin-releasing hormone receptor (Homo sapiens) (P34981 whole entry, looked up): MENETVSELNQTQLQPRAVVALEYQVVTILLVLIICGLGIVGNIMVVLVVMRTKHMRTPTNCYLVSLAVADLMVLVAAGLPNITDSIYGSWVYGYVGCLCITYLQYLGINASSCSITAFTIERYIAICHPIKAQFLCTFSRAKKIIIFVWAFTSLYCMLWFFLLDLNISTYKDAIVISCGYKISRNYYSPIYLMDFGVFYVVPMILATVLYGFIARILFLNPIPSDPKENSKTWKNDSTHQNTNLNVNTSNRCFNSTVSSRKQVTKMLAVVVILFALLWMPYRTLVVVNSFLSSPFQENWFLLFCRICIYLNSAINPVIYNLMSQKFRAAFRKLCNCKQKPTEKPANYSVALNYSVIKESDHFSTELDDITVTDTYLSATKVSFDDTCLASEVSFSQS
Chain of Thyrotropin receptor (Homo sapiens) (P16473 whole entry, looked up): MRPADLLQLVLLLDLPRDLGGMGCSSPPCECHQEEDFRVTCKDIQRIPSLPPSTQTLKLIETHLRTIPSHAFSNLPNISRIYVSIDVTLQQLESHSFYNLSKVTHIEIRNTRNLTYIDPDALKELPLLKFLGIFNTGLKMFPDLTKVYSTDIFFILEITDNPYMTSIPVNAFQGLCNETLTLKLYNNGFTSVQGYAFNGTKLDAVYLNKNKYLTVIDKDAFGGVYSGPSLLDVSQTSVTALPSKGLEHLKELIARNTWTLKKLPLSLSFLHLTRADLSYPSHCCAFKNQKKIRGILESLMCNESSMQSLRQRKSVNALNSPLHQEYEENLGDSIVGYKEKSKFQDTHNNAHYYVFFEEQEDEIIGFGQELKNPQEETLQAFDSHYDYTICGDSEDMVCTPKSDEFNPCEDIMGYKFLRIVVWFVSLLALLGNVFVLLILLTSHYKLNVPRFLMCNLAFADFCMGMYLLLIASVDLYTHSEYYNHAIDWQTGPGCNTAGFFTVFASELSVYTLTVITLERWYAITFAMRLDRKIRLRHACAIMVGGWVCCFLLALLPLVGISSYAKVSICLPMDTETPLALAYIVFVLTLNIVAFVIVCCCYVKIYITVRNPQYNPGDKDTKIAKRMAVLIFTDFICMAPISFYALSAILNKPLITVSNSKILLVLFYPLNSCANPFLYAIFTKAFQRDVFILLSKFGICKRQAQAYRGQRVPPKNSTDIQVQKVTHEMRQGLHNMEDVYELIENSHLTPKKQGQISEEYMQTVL
Chain of Nuclear receptor subfamily 1 group I member 2 (Rattus norvegicus) (Q9R1A7 whole entry, looked up): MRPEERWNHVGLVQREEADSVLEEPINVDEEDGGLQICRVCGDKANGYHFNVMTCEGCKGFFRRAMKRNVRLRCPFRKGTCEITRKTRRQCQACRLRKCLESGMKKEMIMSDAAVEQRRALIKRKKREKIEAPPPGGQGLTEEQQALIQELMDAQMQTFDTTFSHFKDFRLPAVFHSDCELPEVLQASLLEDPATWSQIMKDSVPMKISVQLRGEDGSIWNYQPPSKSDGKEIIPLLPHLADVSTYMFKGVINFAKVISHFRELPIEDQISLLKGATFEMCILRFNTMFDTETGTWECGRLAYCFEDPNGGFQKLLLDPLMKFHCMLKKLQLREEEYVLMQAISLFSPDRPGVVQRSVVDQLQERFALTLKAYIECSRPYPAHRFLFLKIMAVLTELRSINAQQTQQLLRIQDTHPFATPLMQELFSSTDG

As to `Cc1ccc(C(C)(C)O)cc1`, the Potency result in assay [1], in assay [2], in assay [3], in assay [4], in assay [5] and in assay [6] was “inactive” each time. The Potency result in assay [7], in assay [9], in assay [10], in assay [11], in [12] and in assay [13] was “inactive” throughout. The Potency entry in [14] was “inactive”. For the same compound, the outcome in assay [8] was inactive.

Consider `CCCCCCNC(=O)n1cc(F)c(=O)[nH]c1=O`, for which the Potency result in assay [1], in assay [2], in assay [3], in [4], in [15] and in assay [5] was “inactive” throughout. Besides, the Potency entry in assay [6], in assay [7], in assay [9], in assay [10], in [11] and in assay [16] was “inactive” each time. Moreover, the outcome in assay [8] was inactive. The values for the Potency in assay [14] and in assay [18] were 15 µM (active) and 0.794 µM (active), respectively. The max activation in [17] was -10.4%.

`CCOC(=O)C1=C(C)NC(C)=C(C(=O)OC)C1c1cccc(Cl)c1Cl` (configuration not stated): the Potency entry in assay [1], in assay [2], in assay [3], in assay [6], in assay [7] and in [9] was “inactive” in each case. The Potency entry in [10], in assay [11] and in assay [13] was “inactive” throughout. For the same compound, the Potency is 3.76 µM (active) in assay [19] and 13.3 µM (active) in assay [12]. Further, the compound was called inactive in assay [8].

Take `CC(C)c1nc(CN(C)C(=O)N[C@H](C(=O)N[C@@H](Cc2ccccc2)C[C@H](O)[C@H](Cc2ccccc2)NC(=O)OCc2cncs2)C(C)C)cs1`: the Potency result in [1], in [3], in assay [5], in [6], in [7] and in [9] was “inactive” throughout. Further, the Potency entry in assay [11] and in [16] was “inactive” throughout. For the same compound, the Potency in assay [2] was 13.3 µM (active); in [4], 29.8 µM (active); in assay [15], 26.6 µM (active); in assay [10], 9.44 µM (active); in [12], 23.7 µM (active); in [13], 21.1 µM (active). In addition, the Potency in [14] is 5.96 µM (active). The outcome in [8] was inactive.

With `Cc1ccco1`, the Potency result in [1], in assay [2], in assay [3], in assay [4], in [15] and in [5] was “inactive” each time. Also, the Potency entry in assay [6], in assay [7], in assay [9], in assay [11], in assay [12] and in [16] was “inactive” throughout. Moreover, the Potency result in assay [13] and in [14] was “inactive” throughout. Also, in assay [8], the result was inactive.

For `N#CCCN(CCO)CCO`, the Potency result in assay [1], in assay [2], in assay [3], in assay [4], in assay [15] and in [6] was “inactive” in each case. Besides, the Potency result in assay [9], in [10], in assay [11], in [12], in [16] and in assay [13] was “inactive” each time. In addition, the Potency entry in [14] is “inactive”. Further, in [8], the compound was called inactive.

Consider `CCC(C)COC(=O)CC(C)C` (configuration not stated), for which the Potency result in assay [1], in assay [2], in assay [3], in assay [5], in assay [6] and in assay [7] was “inactive” in each case. Moreover, the Potency entry in assay [9], in [10], in [11], in [12], in assay [16] and in assay [13] was “inactive” in each case. The Potency result in assay [14] was “inactive”. Moreover, in [4], the Potency was 9.69 µM (active). For the same compound, the outcome in [8] was inactive.
